Source: PubChem BioAssay (National Center for Advancing Translational Sciences (NCATS))
Shown are actives, neighbours in structure and some others; about 14% of the full set was active somewhere.
MARV entry inh = qHTS for inhibitors of binding or entry into cells for Marburg Virus; AID 540276, 2011; 300,000 tested, 1.8% active; Marburg virus pseudotyped entry inhibition, cell reporter; Potency, µM (titrated, usually from 37.8 µM), without a hit: at the highest dose activity change, negative = inhibition, hits mostly inhibitors; calls by dose curve; tested in HEK293 cells; further: potency means the concentration at half of the fitted maximal effect
Pf growth 48h = Primary qHTS for delayed death inhibitors of the malarial parasite plastid, 48 hour incubation; P. falciparum luciferase growth in erythrocytes, 48 h; Potency, µM (titrated, usually from 28.7 µM), without a hit: at the highest dose activity change, negative = inhibition, most hits filed as inhibitors; 310,000 tested, 5.9% active; further: potency means the concentration at half of the fitted maximal effect
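A one-generation exposure of luciferase-tagged malaria parasites in RPMI 1640/Albumax erythrocyte culture, 37 C and 5% CO2. Inhibition is inferred from decreased luminescence after adding detection reagent.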
HCV inhibitor = qHTS Assay for Inhibitors of Hepatitis C Virus (HCV); Huh7.5.1 HCVcc-Cre infection, luciferase reporter, 44 h; Potency, µM (titrated, usually from 41.8 µM), without a hit: at the top dose activity change, negative = inhibition, hits mostly inhibitors; 340,000 tested, 3.4% active; AID 651820, 2012; further: potency means the concentration at half of the fitted maximal effect
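After 44 h co-culture of compound, cells and HCVcc-Cre (~0.5 moi), substrate is added for 15 min at room temperature and luciferase measured over 15 sec. Cells were seeded at 1,000/well and pre-cultured 4 h.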
Lassa entry inh = qHTS for Inhibitors of binding or entry into cells for Lassa Virus; Lassa virus pseudotype entry inhibition, cell reporter; 300,000 tested, 1.2% active; AID 540256, 2011; Potency, µM (highest dose often 37.9 µM), inactives show top-dose activity change, negative = inhibition, actives largely listed as inhibitors; calls by dose curve; tested in HEK293 cells; further: potency means the concentration at half of the fitted maximal effect; nearly all actives have a fitted effect of over 50% in size
HCMV antiviral = qHTS Assay for inhibitors of the human cytomegalovirus (HCMV); AID 1259415, 2018; HFF cells, HCMV-luciferase reporter, 72 h; active compounds read low; activity change, negative = inhibition, % at 57.5 µM; 410,000 tested, 4.5% active; in the data active means activity change below about -60%; inconclusive means no clear call, values can overlap the other calls; inactive means above about -39%
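After 16 h attachment at 37C, HFF cells received test compound and HCMV-luciferase (1 PFU/cell); reporter luminescence read 72 h later, data normalized against buffer-only and known inhibitor Salinomycin.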
Pf growth 96h = Primary qHTS for delayed death inhibitors of the malarial parasite plastid, 96 hour incubation; P. falciparum luciferase reporter growth, 96 h; Potency, µM (doses to about 28.7 µM), for inactives: at the highest dose activity change, negative = inhibition, hits mostly inhibitors; 320,000 tested, 6.9% active; AID 504834, 2011; further: potency means the concentration at half of the fitted maximal effect
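P. falciparum expressing integrated firefly luciferase grown in erythrocytes (2% hematocrit, 0.05% parasitemia final) with compounds for 96 hours at 37 C, 5% CO2. Growth inhibition read as loss of luminescence after adding luciferase detection reagent.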
An asterisk follows results filed as active; ? = inconclusive; . = no result given; [ ] = dose if it differs, or a comment. Unless noted, the call rests on the fitted dose curve; in most records, active means well fitted inhibition curve with a large enough effect; inconclusive means small, poorly fitted or top-dose-only effect, or another doubt; inactive means no such curve, though single readings can be large or run the other way. On the % scale 0 is the no-effect control and ±100 the full control effect.

SMILES	MARV entry inh	Pf growth 48h	HCV inhibitor	Lassa entry inh	HCMV antiviral	Pf growth 96h
CCC(=O)C1=C(c2ccccc2)N(C(=O)CC)n2c(nnc2-c2ccccc2)S1	.	.	.	-11%[46.1 µM]	-20	.
O=Cc1cn(Cc2ccc([N+](=O)[O-])cc2)c2ccccc12	?	7%	9%	10µM*	38	8%
O=C(Nc1nc(-c2ccccn2)cs1)c1ccco1	?	?	?	?	-13	?
C/C(CC(=O)Nc1cc(C)ccn1)=N\NC(=O)C(=O)Nc1cccc(C)c1	36%	82%	20%	?	9	1.5µM*
Nc1c2c(nc3c1CCC3)CCCC2	.	4.8µM*	.	.	.	3.8µM*
CCc1nc2ccc(C(=O)N(C)Cc3ccco3)cn2c1N(C)Cc1ccc(OC)cc1	.	.	.	.	1	.
CC1CCN(S(=O)(=O)c2ccc3ncn(CC(=O)N(C)Cc4ccccc4)c(=O)c3c2)CC1	?	?	-6%	-21%	63	15µM*
CC(C)NC(=O)N[C@H]1C=C[C@H](CC(=O)NCc2ccc(Oc3ccccc3)cc2)O[C@@H]1CO	.	.	.	.	11	.
CC(=O)c1ccc(OCCCC(=O)Nc2cccc(S(=O)(=O)N3CCCCCC3)c2)cc1	?	.	?	?	-8	.
NS(=O)(=O)c1ccc(CCNC(=O)CSc2nc3c(sc(=S)n3-c3ccccc3)c(=O)[nH]2)cc1	.	.	.	.	2	.
CC1CCCC(C)N1CC(O)COC1CCC(C(C)(C)C)CC1 (stereo unspecified)	.	10µM*	13µM*	.	0	81%
O=C(Nc1ccc(F)cc1)C(CCc1ccccc1)N1CCN(c2cccc(C(F)(F)F)n2)CC1 (stereo unspecified)	.	.	.	.	-17	.
Cn1c(CCN2CCCCC2)nc2cc(NS(=O)(=O)c3ccc(Cl)cc3)ccc21	-22%	2.1µM*	?	6%	-33	3%[5.75 µM]
COc1ccccc1CNS(=O)(=O)c1ccc2c(c1)NC(=O)CC(=O)N2	-1%[46.1 µM]	.	.	9%[46.1 µM]	1	.
COc1ccc2c(C)cc(Sc3nnnn3-c3ccccc3)nc2c1	14%	-30%	-2%	0.79µM*	-101*	?
Cn1c(SC2=CS(=O)(=O)c3ccccc32)nc2ccccc21	?	5.2µM*	6.3µM*	?	-98*	5%[5.75 µM]
O=C(O)CCC(=O)Nc1ccc(N=Nc2ccccc2)cc1	1%[46.1 µM]	46%	21%	-3%	.	96%
CN(C)C(=S)NC(=O)C(c1ccccc1)c1ccccc1	3%[46.1 µM]	-14%	12%	-13%[46.1 µM]	-16	-57%[1.15 µM]
O=C(CN1C(=O)C(=O)c2ccccc21)NCCc1ccccc1	.	32%	-5%	.	102	?
CCCCOc1ccc(S(=O)(=O)N2CCN(c3ccc(N4CCN(CC)CC4)nn3)CC2)cc1	24%	12µM*	?	2%	-13	?
Cn1cccc1/C=C1\CCC/C(=C\c2cccn2C)C1=O	?	.	13µM*	2%	75	-8%
CCc1cc(C(=O)NNC(=S)NC(C)c2ccccc2)cs1 (stereo unspecified)	-16%	20%	1%	-14%	-73*	.
COc1cccc(OC)c1C(=O)NC(=S)Nc1ccc2c(c1)Cc1ccccc1-2	?	.	0%	3%	96	-15%
COC(=O)N[C@H](C(C(=O)OC)=C(C)NCc1ccccc1)c1cccc(F)c1	-11%[14.2 µM]	.	.	.	.	.
COc1ccccc1N1CCN(C(=O)c2nn(-c3ccccc3OC)c(=O)c3ccccc23)CC1	-24%	9.3µM*	-8%	4%	46	?
CCn1cc(C(=O)O)c(=O)c2cc(S(=O)(=O)N(C)C)ccc21	9%	38%	14%	-3%	38	105%
CCOCC(=O)NC1CCc2cc(OC)c(OC)c(OC)c2-c2ccc(SC)c(=O)cc21 (stereo unspecified)	-17%	.	-22%	?	-66*	.
